Many of the other results were omitted from the sample, so hits are more common in it than they were.
NOMO-1 viab = STK33 inhibitor candidate reducing NOMO-1 cell viability; NOMO-1 AML viability, CellTiter-Glo luminescence, 72 h; inhibition, % (test concentration not listed); 37,000 compounds, 7.5% hits; in the data active means inhibition above about 80%
STK33 inh = blocks human STK33 kinase activity. Q9BYT3. ADP-Glo luminescence, MBP substrate. AID 2322. 27,000 compounds, 0.44% hits. inhibition, % at 12.5 µM; in the data active means inhibition above about 20%
Target sequence (Q9BYT3 whole entry, looked up): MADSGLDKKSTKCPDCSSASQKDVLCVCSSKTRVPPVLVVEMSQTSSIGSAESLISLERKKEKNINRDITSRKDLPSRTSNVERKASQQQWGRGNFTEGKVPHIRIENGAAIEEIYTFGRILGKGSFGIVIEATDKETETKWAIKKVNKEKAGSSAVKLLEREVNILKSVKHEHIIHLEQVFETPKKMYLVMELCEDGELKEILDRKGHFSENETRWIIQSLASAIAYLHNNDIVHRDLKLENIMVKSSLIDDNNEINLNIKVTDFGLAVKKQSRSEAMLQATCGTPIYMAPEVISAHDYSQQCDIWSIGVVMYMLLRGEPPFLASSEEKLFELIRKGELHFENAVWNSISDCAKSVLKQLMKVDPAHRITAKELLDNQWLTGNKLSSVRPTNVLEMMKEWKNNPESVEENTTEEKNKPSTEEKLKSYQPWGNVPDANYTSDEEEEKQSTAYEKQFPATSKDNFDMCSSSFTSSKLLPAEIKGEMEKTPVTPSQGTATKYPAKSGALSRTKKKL
PD-1 reverse act = activators reversing PD-1 mediated T-cell inhibition; activation, % (test concentration not listed); primary human CD4 T cells, PD-L1 beads, CellTiter-Glo 96 h; 29,000 tested, under 10 active; call rule not given here;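 further: 0% = median vehicle wells and 100% = positive control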
Active calls of the source: *; ? = inconclusive; · = not tested or not shown; ! = repeats disagree.

SMILES	NOMO-1 viab	STK33 inh	PD-1 reverse act
C[C@H]1CN([C@@H](C)CO)C(=O)c2cccc(NC(=O)c3ccc(-c4nccs4)cc3)c2O[C@H]1CN(C)Cc1ccc(Oc2ccccc2)cc1	64	·	-2
C[C@@H]1CN([C@H](C)CO)C(=O)c2cc(NC(=O)Cc3cn(C)c4ccccc34)ccc2O[C@H]1CN(C)Cc1ccccc1	53	·	·
O=C(Nc1cccc(Br)c1)c1cccc2c1C(=O)c1ccccc1-2	102*	·	-1
C[C@@H]1CN([C@H](C)CO)C(=O)Cc2cc(NC(=O)Nc3ccc(C(F)(F)F)cc3)ccc2O[C@H]1CN(C)Cc1ccccc1	65	-3	-4
O=c1onc(-c2cccc(Cl)c2)n1-c1ccccc1	12	·	0
COc1ccc(S(=O)(=O)Nc2ccc3c(c2)CC(=O)N([C@H](C)CO)C[C@H](C)[C@H](CN(C)Cc2ccc(-c4ccccc4)cc2)O3)cc1	88*	4	·
O=C1Oc2cc(O)cc(O)c2[C@@H](c2ccc(O)cc2)[C@H]1[C@H]1C(=O)Oc2cc(O)cc(O)c2[C@H]1c1ccc(O)cc1	19	28*	-2
Cc1ccc(S(=O)(=O)Nc2ccc3c(c2)C(=O)N([C@@H](C)CO)C[C@@H](C)[C@H](CN(C)Cc2ccc(-c4ccccc4)cc2)O3)cc1	123*	·	0
O=C1O[C@@H](c2ccccc2)[C@@H](c2ccccc2)N2[C@@H](c3ccccc3OCCO)[C@]3(C(=O)Nc4ccc(C#CCCO)cc43)[C@@H](C(=O)N3CCCCCCC3)[C@H]12	·	22*	·
CCCCCCC(=O)OC1OC(CO)C(O)C2OCC(C(=O)O)COC12 (stereo unspecified)	4	-4	1
O=C1c2cccc(O)c2C(=O)c2c(O)cccc21	42	27*	·
O=C1O[C@@H](c2ccccc2)[C@@H](c2ccccc2)N2[C@@H](c3ccc(OCCO)cc3)[C@]3(C(=O)Nc4ccc(C#CCCO)cc43)[C@@H](C(=O)N3CCCCCCC3)[C@H]12	·	14	·
CS(=O)(=O)N(CC(=O)Nc1cc(C(F)(F)F)ccc1Cl)c1cccc(F)c1	-3	0	·
O=C(COc1ccccc1Cl)Nc1ccc2oc(-c3ccccc3Br)nc2c1	33	4	0
C[C@H]1CN([C@@H](C)CO)C(=O)c2cccc(NS(=O)(=O)c3ccc(F)cc3)c2O[C@@H]1CN(C)Cc1ccc(Oc2ccccc2)cc1	59	·	-3
C[C@@H]1CN([C@@H](C)CO)C(=O)c2cc(NC(=O)Nc3ccccc3)ccc2O[C@@H]1CN(C)Cc1ccc(Cl)c(Cl)c1	112*	·	0
C[C@H]1CN([C@@H](C)CO)C(=O)c2cc(NC(=O)Nc3ccccc3)ccc2O[C@@H]1CN(C)Cc1ccc(Cl)c(Cl)c1	18	0	1
O=c1[nH]nc(SCc2ccccc2)n1-c1ccc(OCc2ccccc2)cc1	32	·	0
O=C(O)CSc1n[nH]c(-c2cccs2)n1	13	3	4
CCCOc1ccc(Oc2nc(NC(C)(C)C)nc(N3CCOCC3)n2)nn1	32	-4	·
COc1ccc(NC(=O)Nc2ccc3c(c2)C(=O)N([C@H](C)CO)C[C@H](C)[C@@H](CN(C)Cc2ccc(C(F)(F)F)cc2)OCCCC[C@@H](C)O3)cc1	110*	1	·
COc1ccc(CN(C)C[C@H]2Oc3c(NC(=O)Nc4ccc(OC)cc4)cccc3C(=O)N([C@@H](C)CO)C[C@@H]2C)cc1	45	·	·
COc1ccc(CN(CCN(C)C)c2ccccn2)cc1	26	-2	·
COc1ccc(C(=O)Nc2ccc(C)c(C)c2)cc1	23	·	-1
COc1ccc(-c2nn(C)c(=O)c3ccccc23)cc1CNS(=O)(=O)c1ccc(Cl)cc1	37	6	-2
SMILES	NOMO-1 viab	STK33 inh	PD-1 reverse act
O=C(CC1(O)C(=O)N(C/C=C/c2ccccc2)c2ccccc21)c1ccccn1 (stereo unspecified)	123*	6	-6
C[C@@H]1CN([C@@H](C)CO)C(=O)c2cccc(NS(=O)(=O)c3ccc(F)cc3)c2O[C@H]1CN(C)Cc1ccc(C(=O)Nc2ccccc2N)cc1	45	·	-1
Cc1ccc(NC(=O)c2cccc(S(=O)(=O)Nc3cccc(C(=O)O)c3)c2)cc1	-12	-1	·
O=C(CSc1nnc(-c2cccc([N+](=O)[O-])c2)n1-c1ccccc1)c1ccc(Br)cc1	2	1	-3
C[C@@H]1CN([C@H](C)CO)C(=O)c2cc(NC(=O)Nc3ccc(F)cc3)ccc2O[C@@H]1CN(C)Cc1ccc(C(=O)Nc2ccccc2N)cc1	107*	·	-3
C/C1=C/CCC2=CC(OC2=O)C(C)(C)/C=C/C1=O (stereo unspecified)	119*	3	-9
Cn1c(SCC(N)=O)nnc1-c1cccc(Cl)c1	-1	3	1
O=C(Nc1sc2c(c1C(=O)NCc1ccco1)CCC2)c1sc2ccccc2c1Cl	22	-3	2
Cc1cccc(C(=O)Nc2ccc3[nH]c(=O)[nH]c3c2)c1	-26	·	1
Cc1noc(C)c1S(=O)(=O)Nc1ccc2c(c1)C(=O)N([C@H](C)CO)C[C@H](C)[C@H](CN(C)Cc1ccc(C(=O)Nc3ccccc3N)cc1)OCCCC[C@@H](C)O2	139*	·	0
O=C(CCCCCCCCc1ccccc1)c1c(O)cc(O)cc1O	·	-4	·
C[C@H]1CN([C@@H](C)CO)C(=O)c2cc(NC(=O)Nc3ccc(C(F)(F)F)cc3)ccc2O[C@H]1CN(C)Cc1ccc(C(=O)O)cc1	8	-2	3
COC(=O)c1cc(N2C(=O)C3C4C=CC(C)(O4)C3C2=O)ccc1Cl (stereo unspecified)	113*	2	-47
C[C@@H]1CN([C@H](C)CO)C(=O)c2cccc(NC(=O)c3nc4ccccc4s3)c2O[C@@H]1CN(C)S(=O)(=O)c1ccccc1	12	·	·
Cc1cccc(NC(=O)c2cc(NC(=O)CCC(=O)O)ccc2N2CCOCC2)c1	-6	1	3
COc1ccc(OC)c(S(=O)(=O)Nc2ccc(O)c(Sc3nc4ccccc4s3)c2)c1	11	2	·
O=C(CSc1nnc(-c2ccccc2)n1-c1ccccc1)Nc1ccc(Br)cc1	9	4	-1
CCc1ccc(N2C(N)=C(C#N)C(c3cccc(Cl)c3)c3c(C)noc32)cc1 (stereo unspecified)	-11	·	1
Cc1cccc(Oc2coc3cc(OCC(=O)Nc4ccccc4C(F)(F)F)ccc3c2=O)c1	23	2	0
COc1ccc(NC(=O)Nc2ccc3c(c2)CC(=O)N([C@H](C)CO)C[C@@H](C)[C@@H](CN(C)Cc2ccc(Oc4ccccc4)cc2)O3)cc1	?	5	-5
COc1ccc(C2CC(c3ccc(Br)cc3)=NN2C(=O)CCN2CCOCC2)cc1 (stereo unspecified)	40	·	-1
CCOC(=O)CSc1sc(C(=O)OCC)c2c1S(=O)(=O)N(C)c1ccccc1-2	120*	·	0
COc1ccc(CCN2C(=O)CSC2=NC2CC2)cc1OC	-14	·	0
COc1ccc(-c2nc3cc(NC(=O)COc4ccc([N+](=O)[O-])cc4)ccc3o2)cc1Cl	22	-2	0
C[C@H](CO)N1C[C@H](C)[C@H](CN(C)Cc2ccc(Oc3ccccc3)cc2)Oc2ccc(NC(=O)Nc3ccc(F)cc3)cc2CC1=O	98*	0	-3
C=C1C(=O)O[C@@H]2C=C(C)[C@@H]3CC[C@@](C)(O)[C@@H]3C[C@H]12	38	1	0
COc1ccc(CN(C)C[C@@H]2Oc3ccc(NS(=O)(=O)c4ccccc4)cc3CC(=O)N([C@H](C)CO)C[C@@H]2C)cc1	6	1	1
C[C@H](CO)N1C[C@H](C)[C@H](CN(C)C(=O)NC2CCCCC2)Oc2c(NS(=O)(=O)c3ccc(Cl)cc3)cccc2C1=O	88*	·	-2
Cc1c(NC(=O)c2ncn[nH]2)cccc1-c1nc2cc(Cl)ccc2o1	29	3	·
O=C(CSc1ccc2ccccc2n1)Nc1ccnc2ccccc12	35	8	-4

High-throughput results deposited in PubChem by Broad Institute.
